Test results from PubChem BioAssay AID504332 (National Center for Advancing Translational Sciences (NCATS), 2011).
In all, about 350,000 compounds went through this assay and about 31,000 (8.9%) were called active. Inconclusive results (about 15%) are left out. Calls come from the whole dose curve; as a rule, active = well fitted inhibition curve with a large enough effect; inconclusive = small, poorly fitted or top-dose-only effect; inactive = no such curve, though single readings can be large or run the other way. The full list was thinned out, with actives kept by preference.

Target: Histone-lysine N-methyltransferase EHMT2 (Homo sapiens) (UniProt Q96KQ7)
Assay: qHTS Assay for Inhibitors of Histone Lysine Methyltransferase G9a; note: nearly all actives have a fitted effect of over 75% in size
Conditions: G9a H3K9 monomethylation, AlphaScreen, 2 h; series mostly up to 59 µM; activity, negative = inhibition: at the top concentration
Summary of the method: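 Enzyme 20 nM + cpd, 15 min RT; add b-H3K9 pep 500 nM / SAM 20 uM; 2 h RT; anti-H3K9me1 Ab 0.5 ug/mL + SA donor / anti-rabbit acceptor beads 20 ug/mL each, 10 min; AlphaScreen read.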
% is set by controls: 0 for no effect and ±100 for the full control effect; potency is the fitted concentration of half-maximal effect.

Histone-lysine N-methyltransferase EHMT2 (Homo sapiens), sequence (Q96KQ7 913-1193 limits assumed): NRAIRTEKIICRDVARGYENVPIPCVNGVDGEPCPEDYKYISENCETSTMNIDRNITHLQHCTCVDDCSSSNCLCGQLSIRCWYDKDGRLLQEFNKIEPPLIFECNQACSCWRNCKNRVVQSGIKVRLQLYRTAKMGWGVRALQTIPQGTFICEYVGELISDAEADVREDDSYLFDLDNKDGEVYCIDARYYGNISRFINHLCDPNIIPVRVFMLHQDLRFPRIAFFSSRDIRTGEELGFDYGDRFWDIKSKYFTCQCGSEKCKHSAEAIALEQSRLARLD

activity, negative = inhibition, inactive:
CCOC(=O)[C@H]1[C@H]2COc3ccc(Cl)cc3[C@@H]2N2C(=O)c3cc(C)ccc3NC(=O)[C@@]12C 28% [at 2.33 µM]
COc1cccc(Cn2c(SCc3ccc(C(=O)N4CCCCC4)cc3)nc3ccncc32)c1 -21.9%
COc1ccc(-c2noc(CCC(=O)N(C)c3ccccc3C)n2)cc1 7.21%
Cc1ccc2nc(-c3ccc(C)c(NC(=O)Cc4ccccc4)c3)oc2c1 9.96%
Cn1c(SCC(=O)N2CCCc3ccccc32)nc2ccccc2c1=O 21%
CCCc1cc(=O)oc2c(C)c(OCC(=O)Nc3ccccn3)ccc12 -3.15% [at 0.0925 µM]
COc1cccc2c1cc1c(=O)n(CC(=O)N3CCN(c4ccccc4)CC3)nc(C)n12 1.68%
COc1cc(OC)c(NC(=O)c2cc(S(=O)(=O)N3CCCC3)cn2C)cc1Cl -6.04%
CCc1ccc(CN(Cc2ccco2)C(=O)COc2ccc(Cl)c(C)c2)cc1 91.2%
Cc1nn(Cc2ccccc2)c(C)c1CNC(=O)c1ccc(F)c(S(=O)(=O)N2CCOCC2)c1 -14.2% [at 12.7 µM]
COc1ccc(CNC(=O)c2cc3cccc(OC)c3oc2=O)cc1 3.39%
Cc1ccc(S(=O)(=O)N2CCN(CC(=O)N/N=C/c3ccc(Br)s3)CC2)cc1 1.4% [at 102 µM]
COCc1c(C(=O)OCC(=O)Nc2ccc(OC(F)F)cc2)oc2ccccc12 -14.1% [at 12.7 µM]
COc1ccc(OC)c(CCNC(=O)CCn2ccc3cc(S(=O)(=O)N4CCCC4)ccc32)c1 21.9%
Cc1ccc(C)c(S(=O)(=O)c2nnn3c2nc(N2CCOCC2)c2sccc23)c1 13.3%
O=C(OCC(=O)N1CCCC1=O)c1cc(S(=O)(=O)N2CCOCC2)ccc1Cl -46.3% [at 102 µM]
Cn1c(-c2ccc(C(F)(F)F)cc2)cc2onc(-c3ccccc3)c2c1=O -9.13% [at 2.33 µM]
CCn1c(-c2ccncc2)n[nH]c1=S -114% [at 102 µM]
Cc1ccc(NC(=O)c2ccc(CN3CC(=O)N4CCCCC4C3=O)cc2)c(Cl)c1 (stereo not drawn) -21.2%
O=C(CSc1nc2c(c(=O)[nH]1)CN(Cc1ccc3c(c1)OCO3)CC2)Nc1cc(F)ccc1F -25.9%
Cc1cccc(-c2nc(SCc3ccc(Br)cc3)n3[nH]c(=O)cc3n2)c1 46.9%
O=S(=O)(NC1CCN(S(=O)(=O)c2ccc3c(c2)OCCO3)CC1)c1c(F)cccc1F 3.66% [at 12.7 µM]
Cc1cccc(NC(=O)c2cccc(S(=O)(=O)N3CCCC3)c2)n1 -27.4% [at 102 µM]
Cc1ccc2nc(COc3cccc(NC(=O)c4cccc(Cl)c4)c3)cc(=O)n2c1 15.9%
COc1cc(C(=O)NCC(c2ccc(Cl)cc2)N2CCOCC2)cc(OC)c1OC (stereo not drawn) 10.8%
O=S(=O)(NCCS(=O)(=O)N1CCN(c2ccccc2)CC1)c1ccc(F)cc1 -3.65% [at 102 µM]
Cc1ccc(Cl)cc1-c1ccc(/C=N/n2cnnc2)o1 14.3%
COc1ccc(S(=O)(=O)N2CCSCC2)cc1 1.31% [at 102 µM]
Cc1ccc(-c2cn3c(n2)sc2cc(C(=O)NCCCc4ccccc4)ccc23)cc1 5.4%
Cc1cc(C)cc(NC(=O)CN2C(=O)c3ccccc3C2=O)c1 30% [at 102 µM]
Cc1ccc(OCCCC(=O)NC(C)c2ccccc2)c(C)c1 (stereo not drawn) -28.9% [at 102 µM]
COc1cc(Cl)c(NC(=O)CC(C)S(=O)(=O)c2cc3c(cc2C)NC(=O)CO3)c(OC)c1 (stereo not drawn) -34%
c1ccc(Nc2n[nH]nc2-c2ccccc2)cc1 3.87%
CCOC(=O)N1CCN(CCC(=O)Nc2ccccc2)CC1 -0.171% [at 0.501 µM]
CC(NCC(=O)Nc1cc(Cl)cc(Cl)c1)c1ccccc1 (stereo not drawn) -0.468% [at 102 µM]
COc1ccc(-n2cnnc2SCC(=O)Nc2cccc([N+](=O)[O-])c2)cc1 -3.5% [at 102 µM]
COc1cccc(NC(=S)NCc2ccco2)c1 -8.68%
O=C(CNC(=O)c1cccnc1)N/N=C/c1cccnc1 -9.35% [at 102 µM]
CCN(CC)S(=O)(=O)c1cc([N+](=O)[O-])ccc1N=Nc1c(O)n(C)c2ccccc12 -0.516%
O=S(=O)(N1CCOCC1)N1CCN(c2ccccc2F)CC1 0.689% [at 102 µM]
O=C(/C=C/c1ccccc1[N+](=O)[O-])OCC(=O)N1CCCC1 11.7% [at 12.7 µM]
CC(=O)N1c2ccccc2N(Cc2ccc([N+](=O)[O-])cc2)C(=O)C1(C)C 6.61%
CCc1cc(C(=O)Nc2nnc(C3CC3)s2)sc1C 5.21% [at 12.7 µM]
COc1ccc(C(=O)NCc2ccc(Cl)cc2)cc1S(=O)(=O)N1CCCC1 -2.17% [at 12.7 µM]
O=C(Nc1cccc(Cl)c1Cl)c1ccccc1NC(=O)C1CC=CCC1C(=O)O (stereo not drawn) -46.5% [at 102 µM]
Cc1ccc(N=C2SCCCN2C(=O)c2cccc(N3C(=O)CCC3=O)c2)cc1Cl 10.1% [at 0.501 µM]
COc1ccccc1CNC(=O)c1ccc(CS(=O)c2ccccc2Cl)o1 (stereo not drawn) 2.15%
C=CCNC(=S)N/N=C/c1ccc(OCc2ccccc2)cc1 12.6% [at 102 µM]

Potency, inactive:
CN(C)S(=O)(=O)c1ccc(NC(=O)COC(=O)Cn2[nH]c(=O)c3ccccc3c2=O)cc1
COc1cc([N+](=O)[O-])ccc1NC(=O)COC(=O)CCOc1ccc(C)cc1

Potency, active:
Fc1ccc(Nc2nnns2)cc1 10 µM
Cc1nn(C(=O)c2ccoc2C)c(N)c1-c1ccccc1 31.6 µM
CCN(CC(=O)Nc1ccc(Cl)c(S(=O)(=O)N(C)C)c1)Cc1nc2ccccc2c(=O)[nH]1 39.8 µM
O=C(CSc1ccc(-c2ccco2)nn1)Nc1cccc(F)c1 15.8 µM
CN1CCN(CC#CCC2(O)c3ccccc3-c3ccccc32)CC1 35.5 µM
O=C(/C=C/c1ccc(Cl)c([N+](=O)[O-])c1)c1cccnc1 39.8 µM
COc1ccc(N2C(=O)CC(Sc3n[nH]c(-c4ccc(C)cc4)n3)C2=O)cc1 (stereo not drawn) 1.58 µM
Cn1c2ccc(F)cc2c2nnc(NN)nc21 39.8 µM
CC1CCC2CCCCC2N1C(=O)c1cc([N+](=O)[O-])cc([N+](=O)[O-])c1 (stereo not drawn) 44.7 µM
COc1ccc2c(c1)cc1n2CCN=C1NN 39.8 µM
O=C(O)[C@@H](S)[C@H](S)C(=O)O 6.31 µM
Nc1cc(C(F)(F)F)ccc1N1CCOCC1 50.1 µM
O=C(COC(=O)Cn1cnc2ccccc21)Nc1cccc2c1C(=O)c1ccccc1C2=O 12.6 µM
